Source: article PMC4336329 (PLoS ONE, 2015)
In all, about 310,000 compounds went through this assay and about 2,200 (0.71%) showed an effect of 50% or more. The effect is printed as a negative number. This excerpt belongs to a sample that is enriched for strong results.

Target: human ether-à-go-go-related gene (hERG) potassium channel (human, UniProt Q12809)
Test: primary screen, population patch clamp on CHO cells stably expressing hERG; higher = less effect of the substance

Sequence of human ether-à-go-go-related gene (hERG) potassium channel (Q12809 whole entry, looked up): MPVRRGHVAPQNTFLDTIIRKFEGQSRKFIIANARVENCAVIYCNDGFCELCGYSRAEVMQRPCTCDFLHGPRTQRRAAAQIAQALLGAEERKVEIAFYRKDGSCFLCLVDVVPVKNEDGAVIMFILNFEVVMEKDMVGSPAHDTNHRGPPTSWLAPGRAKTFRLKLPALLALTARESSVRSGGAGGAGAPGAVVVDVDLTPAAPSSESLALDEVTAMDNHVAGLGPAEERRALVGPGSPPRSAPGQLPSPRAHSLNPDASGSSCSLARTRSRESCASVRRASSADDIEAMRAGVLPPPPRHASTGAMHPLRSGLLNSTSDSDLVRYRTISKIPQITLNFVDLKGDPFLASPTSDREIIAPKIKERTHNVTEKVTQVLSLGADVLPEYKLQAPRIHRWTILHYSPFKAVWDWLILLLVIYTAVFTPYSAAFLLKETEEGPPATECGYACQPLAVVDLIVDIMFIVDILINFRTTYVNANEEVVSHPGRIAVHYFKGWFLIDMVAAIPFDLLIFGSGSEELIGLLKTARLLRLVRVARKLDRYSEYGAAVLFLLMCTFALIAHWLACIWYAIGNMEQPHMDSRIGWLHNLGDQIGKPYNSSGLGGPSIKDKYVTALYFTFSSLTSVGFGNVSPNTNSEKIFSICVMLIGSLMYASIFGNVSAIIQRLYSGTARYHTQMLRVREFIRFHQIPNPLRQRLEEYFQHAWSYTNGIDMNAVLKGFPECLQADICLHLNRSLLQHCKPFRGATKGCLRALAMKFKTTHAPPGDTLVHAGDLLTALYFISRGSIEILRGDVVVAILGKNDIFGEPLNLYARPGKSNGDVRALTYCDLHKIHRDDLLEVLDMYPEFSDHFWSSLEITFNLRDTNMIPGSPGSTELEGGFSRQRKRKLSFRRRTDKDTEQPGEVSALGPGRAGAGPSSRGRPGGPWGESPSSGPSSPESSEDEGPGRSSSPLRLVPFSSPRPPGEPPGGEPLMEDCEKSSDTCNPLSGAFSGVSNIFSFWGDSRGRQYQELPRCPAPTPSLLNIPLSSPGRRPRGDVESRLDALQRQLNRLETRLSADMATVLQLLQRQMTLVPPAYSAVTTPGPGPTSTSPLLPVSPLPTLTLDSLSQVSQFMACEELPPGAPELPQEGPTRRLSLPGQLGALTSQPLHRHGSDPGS

Row | Structure (SMILES) | hERG current change (%, negative = inhibition) at 1uM [%]
1 | CCCN(CCC)C(=O)c1oc2ccccc2c1NC(=O)Cc1cccc(OC)c1 | 19.2
2 | CCOC(=O)/C(C(C)=O)=C1\OC(=O)c2ccccc21 | 8.9
3 | O=C(O)C(=O)O.c1ccc(-c2ccccc2OCCCN2CCCCCC2)cc1 | -52.7
4 | Cc1nn(C)c(Cl)c1CN1CCCC(C(=O)Nc2cccc(-n3cccn3)c2)C1 (stereo not drawn) | -3.6
5 | Cc1c(C(=O)NCc2ccc3c(c2)OCO3)oc2ccc(S(=O)(=O)N3CCCC3)cc12 | 19.4
6 | COc1cccc(NC(=O)Nc2nnc(CC(=O)Nc3ccccc3)s2)c1 | 6.56
7 | O=C(O)c1cc(-c2ccc(N3CCOCC3)cc2)nn1-c1ccc(F)cc1F | 12.7
8 | COc1ccc(N2C(=O)CCC(C(=O)N3CCN(c4ccccn4)CC3)C2c2ccc(F)cc2)cc1 (stereo not drawn) | -21.3
9 | Cc1cccc(CN2CCC(C(=O)Nc3cccc(-c4cscn4)c3)CC2)n1 | -4.56
10 | CCCN1CCN(C(=S)Nc2ccc([N+](=O)[O-])cc2)CC1 | -11
11 | Cc1csc2nc3cc(C(N)=O)ccc3c(=O)n12 | 10.2
12 | O=C(Nc1ccccc1)C1CCCN1/C=C/C(=O)C(F)(F)F (stereo not drawn) | 2.92
13 | CN(Cc1c(F)cccc1Cl)C(=O)CNC(=O)c1ccc2c(c1)OCO2 | 13.8
14 | CCCc1cc(=O)oc2cc(C)cc(OCC(=O)Nc3ccc(CN4CCOCC4)cc3)c12 | 10.4
15 | Cc1cc(C)c(S(=O)(=O)N2CCOC2CNC(=O)C(=O)NCCCN2CCCC2=O)c(C)c1 (stereo not drawn) | 7.05
16 | CC(C)=CC(=O)N1CCCC(N2CCN(c3ccc(F)cc3)CC2)C1 (stereo not drawn) | 19.1
17 | O=C(Nc1ccc(SC(F)F)cc1)C12CCC(CC1)C2 | 5.66
18 | COc1ccc(N2CCC(CNS(=O)(=O)c3cccc(C(F)(F)F)c3)C2)cc1 (stereo not drawn) | 4.38
19 | COc1ccc(N2CCN(CC(O)COC(C)(C)C)CC2)cc1.O=C(O)C(=O)O (stereo not drawn) | 12.5
20 | C/C(=N\NC(=O)CNC(=O)C(c1ccccc1)c1ccccc1)c1ccc(C(C)(C)C)cc1 | 2.98
21 | CCN1c2ccccc2-c2nc3ccccc3n2C1c1cccs1 (stereo not drawn) | 4.28
22 | CCOc1ccc(NS(=O)(=O)c2ccc(NS(=O)(=O)c3ccc(SC)cc3)cc2)cc1 | 9.23
23 | COc1ccc(CCNC(=O)c2cc3c(=O)n4ccccc4nc3n(CCCN3CCOCC3)c2=N)cc1 | -88.9
24 | Cn1c(=O)c2c(ncn2CC(=O)N2CCN(c3ccc(F)cc3)CC2)n(C)c1=O | -0.183
25 | COc1ccccc1-c1nnc(SCC(=O)NC2CCS(=O)(=O)C2)n1CCc1ccccc1 (stereo not drawn) | 11.2
26 | CN(C)CCCN(C(=O)CCc1ccccc1)c1nc2ccc(F)cc2s1.Cl | -24.8
27 | Cc1ccc(C(=O)NC2CCN(C(=O)Nc3ccc(F)cc3)CC2)cc1 | 8.68

Row | Structure (SMILES) | hERG current change (%, negative = inhibition) at 1uM [%]
28 | CN(C)CCCn1cnc2c(c1=N)C(c1ccccc1)c1ccc3ccccc3c1O2 (stereo not drawn) | -61.9
29 | COc1ccc(-n2c(-c3ccccc3)c[n+]3c2CCC3)cc1.[Br-] | 6.43
30 | O/N=C(\COc1ccccc1O)c1ccccc1 | -0.796
31 | Cc1ccc2c(c1)NC(=O)C(CC(=O)NCCN(CC(C)C)CC(C)C)O2 (stereo not drawn) | 0.19
32 | O=C(Nc1ccccc1N1CCCCC1)c1cccc([N+](=O)[O-])c1 | 9.68
33 | COc1cc(CN2CCN(c3ccccc3F)CC2)cc(OC)c1O | 2.78
34 | O=C1CC2(CCN(C(=O)c3cccc(F)c3)CC2)Oc2ccccc21 | -32.6
35 | Cc1nn(C(C)C(=O)Nc2ccc(Cl)cn2)c(C)c1[N+](=O)[O-] (stereo not drawn) | 2.84
36 | O=C(CSc1ccc2nnc(-c3ccccn3)n2n1)Nc1cccc(F)c1 | -7.83
37 | Cc1c(CC(=O)N2C[C@H]3C[C@@H](C2)c2cccc(=O)n2C3)c(=O)oc2cc3occ(C(C)(C)C)c3cc12 | -56.8
38 | Cc1c(N=C/C=C2/N(C)c3ccccc3C2(C)C)c(=O)n(-c2ccccc2)n1C | -5.46
39 | CCOCCCn1c(=NC(=O)c2cccs2)c(C#N)cc2c(=O)n3ccccc3nc21 | -49.3
40 | O=C(OCc1nnc(-c2ccc(Br)cc2)o1)c1ccco1 | -3.17
41 | C/C(=N\N1CCN(c2ccc(Cl)cc2)CC1)c1cccs1 | 4.52
42 | CCOc1cccc(CN2CCC(n3nccc3NC(=O)CCCc3ccccc3)CC2)c1 | 9.19
43 | COc1ccc(-c2cc3ccc(OCC(=O)NCC4CCC(C(=O)O)CC4)cc3oc2=O)cc1 (stereo not drawn) | 5.49
44 | CCN(CC)CCNC(=O)c1cc(-c2ccco2)nc2ccccc12.Cl | -55
45 | O=C(O)C(=O)O.c1ccc(CCN(Cc2ccccc2)C2CCN(C3CCCC3)CC2)cc1 | -68.9
46 | CCCN(CCC)CCCNC(=O)c1ccc(CS(=O)(=O)c2c(Cl)cccc2Cl)o1 | -59.1
47 | CS(=O)(=O)Nc1ccc(C(=O)N2CCN(c3ccccc3)CC2)cc1 | -31.4
48 | COC(=O)C(C)Sc1nc2c(c(=O)[nH]c(=O)n2C)n1CCC(C)C (stereo not drawn) | 4.51
49 | CS(=O)(=O)N1CCN(c2ccccc2NC(=O)c2cc(Br)ccc2Cl)CC1 | -1.64
50 | Cc1ccc(Cl)cc1NC(=O)N[C@@H](C)C(=O)O | 9.9
51 | CSCCC1NC(=O)N(CC(=O)Nc2cc(C)on2)C1=O (stereo not drawn) | 9.03
52 | CC(C)Cn1c(-c2ccc(F)cc2)n[nH]c1=S | 11.6
53 | O=C(NCCc1ccccc1)/C(=C\c1ccccc1)NC(=O)c1ccco1 | 9.3
54 | O=C(NCCc1ccccc1)/C(=C\c1cccc([N+](=O)[O-])c1)NC(=O)c1ccco1 | -50.6
